Outcome and AC50 data for three compounds are collected here from PubChem BioAssay (EPA / NIEHS).

Read-out in assay [1]: TIMP metallopeptidase inhibitor 2 (TIMP2), TIMP2 (gene 7077)
The assay can be described thus: BSK_KF3CT_TIMP2: BioMAP Diversity Plus: KF3CT Assay for TIMP metallopeptidase inhibitor 2 (TIMP2) Biomarker Activity (AID 2283071). The following applies: primary human keratinocytes with fibroblasts; actives raise or lower the signal. The gist of the method:
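Co-culture of human primary keratinocytes and foreskin fibroblasts, measured 24 h after chemical dosing. TIMP-2 quantified by ELISA and fitted in both directions relative to DMSO. Cytotoxicity checked in parallel cultures by SRB total-protein staining.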

Read-out in assay [2]: C-C motif chemokine 2 (Homo sapiens) (UniProt P13500)
The assay can be described thus: BSK_KF3CT_MCP1: BioMAP Diversity Plus: KF3CT Assay for Monocyte Chemoattractant Protein 1 (MCP1/CCL2) Biomarker Activity (AID 2283073). The following applies: primary human keratinocytes with fibroblasts; actives raise or lower the signal. Summed up: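 KF3CT skin co-culture (keratinocytes/foreskin fibroblasts), 24 h post-dose; MCP-1 by ELISA; gain/loss of signal fit bidirectionally vs DMSO baseline.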

Read-out in assay [3]: Matrix Metallopeptidase 9 (MMP9), MMP9 (gene 4318)
Put plainly: BSK_KF3CT_MMP9: BioMAP Diversity Plus: KF3CT Assay for Matrix Metallopeptidase 9 (MMP9) Biomarker Activity (AID 2283074). The following applies: primary human keratinocytes with fibroblasts; actives raise or lower the signal. Summed up:
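Human keratinocyte/foreskin fibroblast co-culture; compound added; 24 h; MMP-9 by ELISA; bidirectional fit vs DMSO baseline.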

Read-out in assay [4]: urokinase plasminogen activator (uPA), PLAU (gene 5328)
The assay can be described thus: BSK_KF3CT_uPA: BioMAP Diversity Plus: KF3CT Assay for urokinase plasminogen activator (uPA) Biomarker Activity (AID 2283075). The following applies: primary human keratinocytes with fibroblasts; actives raise or lower the signal. The gist of the method: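 ELISA readout of uPA, analyzed for signal gain or loss relative to DMSO, from a human primary keratinocyte–foreskin fibroblast co-culture measured 24 h after chemical treatment.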

Read-out in assay [5]: CD40, CD40 (gene 958)
Put plainly: BSK_LPS_CD40: BioMAP Diversity Plus: LPS Assay for CD40 Biomarker Activity (AID 2283076). The following applies: primary human HUVEC with PBMC; actives raise or lower the signal. Summed up:
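ELISA readout of CD40 in HUVEC/PBMC co-culture (BSK_LPS system), 24 h post-dosing; bidirectional curve fit, DMSO baseline; parallel SRB total-protein staining for cytotoxicity.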

Read-out in assay [6]: E-selectin (Homo sapiens) (UniProt P16581)
Put plainly: BSK_LPS_Eselectin: BioMAP Diversity Plus: LPS Assay for Eselectin Biomarker Activity (AID 2283077). The following applies: primary human HUVEC with PBMC; actives raise or lower the signal. Summed up:
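ELISA readout of E-selectin, 24 h post-dose, HUVEC + PBMC co-culture (LPS system). Gain or loss of signal vs DMSO baseline, bidirectional fit.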

Read-out in assay [7]: Interleukin-8 (IL8), CXCL8 (gene 3576)
The assay can be described thus: BSK_LPS_IL8: BioMAP Diversity Plus: LPS Assay for Interleukin-8 (IL8) Biomarker Activity (AID 2283078). The following applies: primary human HUVEC with PBMC; actives raise or lower the signal. Summed up: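 HUVEC + PBMC co-culture, LPS-activated; test chemicals dosed, IL-8 read by ELISA at 24 h. Bidirectional curve fit vs DMSO baseline (gain or loss of signal).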

The nature of assay [8]: BSK_LPS_SRB: Viability Assessment in the BioMAP Diversity Plus: LPS Assay (AID 2283079).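 Also: total protein by sulforhodamine B absorbance as a cytotoxicity measure; measured one day after compound addition; fitted in both directions against DMSO so loss or gain of signal counts.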 The following applies: primary human HUVEC with PBMC. The gist of the method: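 HUVEC + PBMC co-culture, LPS-stimulated; compound 24 h. 10% TCA fix, 0.1% SRB stain, A560. Bidirectional fit vs DMSO.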
Read-out in assay [9]: Interleukin-1 alpha (IL1a), IL1A (gene 3552)
The assay can be described thus: BSK_LPS_IL1a: BioMAP Diversity Plus: LPS Assay for Interleukin-1 alpha (IL1a) Biomarker Activity (AID 2283080). The following applies: primary human HUVEC with PBMC; actives raise or lower the signal. Summed up: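 HUVEC/PBMC co-culture, LPS system; 24 h after dosing; IL-1a by ELISA; gain or loss of signal fitted bidirectionally vs DMSO baseline.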

Read-out in assay [10]: Tissue Factor, F3 (gene 2152)
Put plainly: BSK_LPS_TissueFactor: BioMAP Diversity Plus: LPS Assay for Tissue Factor Biomarker Activity (AID 2283084). The following applies: primary human HUVEC with PBMC; actives raise or lower the signal. Summed up:
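HUVEC/PBMC co-culture, LPS-activated; CD142 ELISA read 24 h post-dose; bidirectional curve fit vs DMSO negative control.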

Read-out in assay [11]: Tumor necrosis factor (Homo sapiens) (UniProt P01375)
The assay can be described thus: BSK_LPS_TNFa: BioMAP Diversity Plus: LPS Assay for Tumour Necrosis Factor alpha (TNFa) Biomarker Activity (AID 2283085). The following applies: primary human HUVEC with PBMC; actives raise or lower the signal. Summed up: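 Human umbilical vein endothelial cells co-cultured with PBMC and stimulated with LPS. TNFa was measured by ELISA 24 h after chemical dosing, fitted bidirectionally relative to DMSO.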

Read-out in assay [12]: Vascular cell adhesion molecule 1 (VCAM1), VCAM1 (gene 7412)
The assay can be described thus: BSK_LPS_VCAM1: BioMAP Diversity Plus: LPS Assay for Vascular cell adhesion molecule 1 (VCAM1) Biomarker Activity (AID 2283086). The following applies: primary human HUVEC with PBMC; actives raise or lower the signal. The gist of the method:
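Human umbilical vein endothelial cells co-cultured with PBMC and stimulated with LPS; VCAM-1 measured by ELISA 24 h after dosing. Bidirectional curve fitting against DMSO baseline; cytotoxicity tracked in parallel by SRB total-protein staining.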

Read-out in the next assay: CD38, CD38 (gene 952)
The assay can be described thus: BSK_SAg_CD38: BioMAP Diversity Plus: SAg Assay for CD38 Biomarker Activity (AID 2283087). The following applies: primary human HUVEC with PBMC; actives raise or lower the signal. Summed up: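 Human HUVEC plus PBMC co-culture stimulated with superantigen; CD38 measured by ELISA 24 h after chemical dosing. Fluorescence read-out, bidirectional fit against DMSO; cytotoxicity tracked in parallel by SRB and Alamar Blue.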

Read-out in assay [13]: CD40, CD40 (gene 958)
The assay can be described thus: BSK_SAg_CD40: BioMAP Diversity Plus: SAg Assay for CD40 Biomarker Activity (AID 2283088). The following applies: primary human HUVEC with PBMC; actives raise or lower the signal. The gist of the method: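 HUVEC/PBMC co-culture, 24 h post-dose; CD40 by ELISA, fluorescence intensity; bidirectional fit vs DMSO negative control.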

Read-out in the next assay: CD69, CD69 (gene 969)
The assay can be described thus: BSK_SAg_CD69: BioMAP Diversity Plus: SAg Assay for CD69 Biomarker Activity (AID 2283089).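 As to AC50: cell surface CD69 protein quantified by ELISA with fluorescence detection.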 The following applies: primary human HUVEC with PBMC; actives raise or lower the signal. Summed up:
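Values derive from bidirectional fitting relative to DMSO vehicle. Cells: umbilical vein endothelium plus peripheral blood mononuclear cells, treated 24 h before fluorescent ELISA for CD69.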

Read-out in assay [14]: Macrophage colony-stimulating factor (MCSF), CSF1 (gene 1435)
The assay can be described thus: BSK_LPS_MCSF: BioMAP Diversity Plus: LPS Assay for Macrophage colony-stimulating factor (MCSF) Biomarker Activity (AID 2283083). The following applies: primary human HUVEC with PBMC; actives raise or lower the signal. Summed up: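 HUVEC + PBMC co-culture (human primary), 24 h post-dose; M-CSF by ELISA; gain/loss of signal fitted bidirectionally vs DMSO baseline.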

Read-out in assay [15]: Monocyte Chemoattractant Protein-1 (MCP1), CCL2 (gene 6347)
Put plainly: BSK_SAg_MCP1: BioMAP Diversity Plus: SAg Assay for Monocyte Chemoattractant Protein-1 (MCP1) Biomarker Activity (AID 2283090). The following applies: primary human HUVEC with PBMC; actives raise or lower the signal. Summed up: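 MCP-1 levels in the endothelial–PBMC SAg co-culture were quantified by ELISA at 24 h post-dosing; both increases and decreases versus DMSO scored. Cytotoxicity monitored by SRB total protein in parallel cultures.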

Read-out in assay [16]: Transforming growth factor beta 1 (TGFb1), TGFB1 (gene 7040)
The assay can be described thus: BSK_KF3CT_TGFb1: BioMAP Diversity Plus: KF3CT Assay for Transforming growth factor beta 1 (TGFb1) Biomarker Activity (AID 2283072). The following applies: primary human keratinocytes with fibroblasts; actives raise or lower the signal. The gist of the method: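 Human keratinocyte/foreskin fibroblast co-culture; TGF-b1 measured by ELISA 24 h after dosing, fitted bidirectionally versus DMSO. Cytotoxicity checked in parallel cultures by total protein (SRB staining, 560 nm).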

A short description of assay [17]: BSK_LPS_PGE2: BioMAP Diversity Plus: LPS Assay for Prostaglandin E2 (PGE2) Biomarker Activity (AID 2283082). The following applies: primary human HUVEC with PBMC; actives raise or lower the signal. The gist of the method: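 HUVEC plus human PBMC co-culture stimulated with LPS; secreted PGE2 quantified by ELISA 24 h after chemical dosing. Activity fitted bidirectionally against DMSO baseline; parallel SRB staining (0.1% SRB after 10% TCA fixation, 560 nm) flags overt cytotoxicity.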

Values joined by “and” are separate entries in the source; they are usually repeats but may differ in a detail not shown here. Equal values may be shown once. Active and inactive are the calls of the source. The calls were made as follows: active = hit-call score of the fitted dose curve at least 0.9, where 1 is the maximum; inactive = score below 0.9.

Chain of E-selectin (Homo sapiens) (P16581 whole entry, looked up): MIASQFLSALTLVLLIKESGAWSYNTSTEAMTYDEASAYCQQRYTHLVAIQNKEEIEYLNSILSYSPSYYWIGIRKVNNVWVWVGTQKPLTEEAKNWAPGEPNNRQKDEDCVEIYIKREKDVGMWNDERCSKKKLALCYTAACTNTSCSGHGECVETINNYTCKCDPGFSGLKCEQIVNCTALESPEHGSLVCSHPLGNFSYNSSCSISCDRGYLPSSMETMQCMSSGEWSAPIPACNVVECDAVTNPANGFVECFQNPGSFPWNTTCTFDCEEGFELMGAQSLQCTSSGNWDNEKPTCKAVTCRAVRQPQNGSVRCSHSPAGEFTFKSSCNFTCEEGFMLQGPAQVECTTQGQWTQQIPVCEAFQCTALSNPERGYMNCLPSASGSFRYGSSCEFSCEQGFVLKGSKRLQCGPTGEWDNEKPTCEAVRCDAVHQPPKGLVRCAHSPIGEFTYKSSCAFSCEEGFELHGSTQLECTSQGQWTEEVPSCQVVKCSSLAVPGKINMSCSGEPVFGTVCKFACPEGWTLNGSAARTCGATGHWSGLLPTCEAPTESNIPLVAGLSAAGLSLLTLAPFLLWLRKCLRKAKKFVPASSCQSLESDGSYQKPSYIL
Chain of Tumor necrosis factor (Homo sapiens) (P01375 whole entry, looked up): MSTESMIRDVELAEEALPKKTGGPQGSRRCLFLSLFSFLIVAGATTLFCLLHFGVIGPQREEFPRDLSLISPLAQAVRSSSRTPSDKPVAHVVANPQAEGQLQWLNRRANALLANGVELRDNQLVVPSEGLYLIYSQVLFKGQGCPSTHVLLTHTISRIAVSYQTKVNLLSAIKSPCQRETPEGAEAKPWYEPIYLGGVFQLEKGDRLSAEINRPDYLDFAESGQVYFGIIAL

The term AC50 denotes the midpoint of the concentration-response curve, whichever way the signal moves. As for `C=CC(=O)OCC(F)(F)C(F)F`, the outcome in [1], in assay [2], in [3], in assay [4], in assay [8] and in assay [10] was inactive. Moreover, the AC50 with CD40, CD40 (gene 958) [5] was 24 µM (active) and 19.9 µM (active); in [6] it was 45.9 µM (active) and 47.4 µM (active); in assay [7], 49 µM (active) and 30 µM (active); in [9], 40 µM (active) and 35.4 µM (active); in [11], 54.6 µM (active) and 54 µM (active); in assay [12], 38 µM (active) and 24.3 µM (active). For the same compound, the AC50 was 24.2 µM (active) and 36.9 µM (active) with CD38, CD38 (gene 952); 37.2 µM (active) and 35.3 µM (active) in the assay with CD40, CD40 (gene 958) [13]; 38.5 µM (active) and 30 µM (active) in the assay with CD69, CD69 (gene 969).

For the compound `COP(=O)(CCC(=O)NCO)OC`, the outcome is “inactive” in [1]; “inactive” in [2]; “inactive” in assay [3]; “inactive” in assay [4]; “inactive” with CD40, CD40 (gene 958) [5]; “inactive” in [6]. The result in assay [7], in assay [8], in assay [9], in [14], in assay [10] and in assay [11] was inactive. Also, the outcome in the assay with CD38, CD38 (gene 952) is “inactive”; with CD40, CD40 (gene 958) [13] it was “inactive”; with CD69, CD69 (gene 969), “inactive”; in [15] it was “inactive”.

For the compound `O=[N+]([O-])c1ccccc1`, the outcome was “inactive” in [1]; “inactive” in assay [16]; “inactive” in assay [3]; “inactive” in [4]; “inactive” with CD40, CD40 (gene 958) [5]; “inactive” in [6]. Further, the result in [7], in assay [8], in assay [9], in [17], in assay [11] and in [12] was inactive. Also, the outcome with CD38, CD38 (gene 952) was “inactive”; with CD40, CD40 (gene 958) [13] it was “inactive”; in the assay with CD69, CD69 (gene 969), “inactive”; in assay [15], “inactive”.
